Measurements taken from the supplement of paper PMC6555819.

Columns and labels:
Test in all cases: PBM binding z-score (relative to random genomic background probes); higher = stronger binding; sequences stand for … in GC…GCGATTGACAGCGTAGAATGAAGG
[1] = system: FXR:RXRa (NR concentration 270 nM, RXRa partner concentration 90 nM)
Method in brief: (§1)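 Ligand-free nuclear receptor dimers were bound for 1 h to custom Agilent 4×180K protein-binding microarrays. Detection used antibodies against each partner (one per run). Binding z-scores rest on regression-normalized fluorescence, with random background probes as the reference.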

[2] = system: LXRa:RXRa (NR concentration 270 nM, RXRa partner concentration 90 nM)
Method in brief: as §1

[3] = system: LXRa homodimer (NR concentration 270 nM)
Method in brief: as §1

[4] = system: LXRb:RXRa (NR concentration 270 nM, RXRa partner concentration 90 nM)
Method in brief: as §1

[5] = system: LXRb homodimer (NR concentration 270 nM)
Method in brief: as §1

[6] = system: PPARa:RXRa (NR concentration 270 nM, RXRa partner concentration 90 nM)
Method in brief: as §1

[7] = system: PPARg:RXRa (NR concentration 180 nM, RXRa partner concentration 90 nM)
Method in brief: as §1

[8] = system: PPARg:RXRa 270nM:90nM, anti-RXR (NR concentration 270 nM, RXRa partner concentration 90 nM)
Method in brief: as §1

[9] = system: PPARg:RXRa 30nM:10nM, anti-RXR (NR concentration 30 nM, RXRa partner concentration 10 nM)
Method in brief: as §1

[10] = system: PPARg:RXRa 90nM:30nM, anti-RXR (NR concentration 90 nM, RXRa partner concentration 30 nM)
Method in brief: as §1

[11] = system: PPARg:RXRa DBDmut IVT, anti-RXR (DBD mutation: RXRa K156A/R161A, NR concentration 270 nM, RXRa partner concentration 90 nM)
Method in brief: as §1

[12] = system: PPARg:RXRa IVT, anti-PPARg (NR concentration 270 nM, RXRa partner concentration 90 nM)
Method in brief: as §1

[13] = system: PPARg DBDmut:RXRa IVT, anti-PPARg (DBD mutation: PPARg1 K132A/R137A, NR concentration 270 nM, RXRa partner concentration 90 nM)
Method in brief: as §1

[14] = system: PPARg DBDmut IVT, anti-PPARg (DBD mutation: PPARg1 K132A/R137A, NR concentration 270 nM)
Method in brief: as §1

[15] = system: PPARg homodimer (NR concentration 180 nM)
Method in brief: as §1

[16] = system: PXR:RXRa (NR concentration 270 nM, RXRa partner concentration 90 nM)
Method in brief: as §1

[17] = system: PXR homodimer (NR concentration 270 nM)
Method in brief: as §1

[18] = system: RARa:RXR (NR concentration 270 nM, RXRa partner concentration 90 nM)
Method in brief: as §1

[19] = system: RARa homodimer (NR concentration 270 nM)
Method in brief: as §1

[20] = system: RARb:RXRa (NR concentration 270 nM, RXRa partner concentration 90 nM)
Method in brief: as §1

Row | Sequence | PBM binding z-score [1] | PBM binding z-score [2] | PBM binding z-score [3] | PBM binding z-score [4] | PBM binding z-score [5] | PBM binding z-score [6] | PBM binding z-score [7] | PBM binding z-score [8] | PBM binding z-score [9] | PBM binding z-score [10] | PBM binding z-score [11] | PBM binding z-score [12] | PBM binding z-score [13] | PBM binding z-score [14] | PBM binding z-score [15] | PBM binding z-score [16] | PBM binding z-score [17] | PBM binding z-score [18] | PBM binding z-score [19] | PBM binding z-score [20]
1 | GCTTACGGGTCAAAGTTTATAGCATGAATAGAAT | 6.86 | 4.62 | 0.38 | 4.67 | 0.532 | 6.2 | 9.24 | 8.11 | 7.16 | 8.84 | 4.19 | 5.17 | 1.43 | 1.62 | 2.34 | 4.83 | 1.1 | 6.42 | 0.895 | 4.06
2 | ACAAGCAGGCCAAGGGTCACTCAAGATTAGTCCG | 2.26 | 2.92 | 0.0513 | 2.56 | -0.322 | 4.58 | 8.28 | 7.67 | 6.24 | 7.51 | 1.27 | 3.95 | 0.299 | -0.852 | 2.21 | 3.26 | -0.154 | 4.08 | 0.779 | 3.47
3 | TCTCGGAGGACACGAAAGGTCCGAGCTCGACATC | 0.78 | 0.222 | -0.359 | -0.21 | -0.97 | 0.254 | 0.0516 | 0.627 | 1.98 | 1.28 | 1.48 | -0.219 | -0.586 | -0.37 | -0.226 | 0.0287 | -0.785 | 0.412 | -1.1 | 1.47
4 | CGACCAAGGTCAGCAGGTCAGTGAAAGCGACGTG | 5.71 | 3.43 | -0.15 | 2.77 | -0.923 | 4.85 | 4.53 | 4.43 | 1.12 | 3.02 | 2.72 | 3.64 | -0.557 | -0.609 | 2.7 | 3.18 | -0.228 | 4.62 | 0.262 | 5.02
5 | GCTCGGAGGACAACGTCAGAGCTTTGTCCGTAGA | -0.816 | -1.18 | -1 | -1.15 | -1.11 | -0.78 | -0.651 | -1.1 | -1.29 | -1.22 | -0.91 | -0.67 | -2 | -1.23 | -2.11 | -0.976 | -1.16 | -1.29 | -1.57 | 0.852
6 | GCGACTGGCGCAAAGCAGGTTACCATAAGGTTGG | -0.457 | -0.431 | -0.662 | -0.683 | -1.4 | -0.182 | 0.258 | -0.247 | -0.734 | -0.475 | -0.223 | -0.321 | -1.05 | -1.11 | -0.736 | -0.34 | -0.486 | -0.0579 | -0.958 | -0.386
7 | CCTCGGAGCACAACAGGAGGTCAGAGCTGCCAGA | 0.811 | 1.54 | 1.97 | 1.4 | -0.755 | 1.65 | 0.0996 | 0.038 | -0.859 | -0.308 | -0.234 | 0.244 | -0.72 | -1.62 | 1.23 | 1.56 | 0.0895 | 2.01 | 0.0401 | 1.74
8 | AGAACGAGGGCACGCTGAGTTGCTAGCAGAGTAG | 0.473 | 0.348 | -0.756 | -0.279 | -1.02 | 2.05 | 1.85 | 1.6 | 0.179 | 0.707 | 4.16 | 3.97 | -0.0983 | -0.499 | -0.0627 | 0.539 | -0.605 | 0.617 | -0.905 | 2.43
9 | AGAACGAGGGCACGATGAGTTGATAGCAGAGTAG | 0.874 | 0.721 | -0.147 | 0.286 | -0.796 | 2.29 | 2.6 | 2.02 | 0.778 | 1.51 | 3.75 | 3.91 | 0.853 | 0.0308 | 0.364 | 1.17 | 0.453 | 1.01 | -0.256 | 2.32
10 | TCGAGTAGGGTACCAATGGGGCATTCAGCTTTCT | -0.419 | -0.00421 | -0.466 | 0.0817 | -0.885 | 0.453 | -0.266 | 0.942 | 0.889 | 0.836 | 1.51 | 1.1 | -1.19 | -0.695 | -0.571 | -0.333 | -0.807 | -0.262 | -1.44 | 0.103
11 | CTCGAAAGGTCGTGCTCCGGTGAGTATACCAAAC | 5.22 | 3.95 | 0.167 | 3.33 | 0.24 | 4.95 | 2.82 | 4.07 | 0.826 | 2.65 | 0.784 | 1.77 | 0.64 | 0.56 | 2.34 | 3.57 | 0.18 | 4.87 | -0.416 | 4.04
12 | CCGACTGGGGCAAGGTTACCACAACGCACAGCCA | 0.0767 | 0.351 | -0.32 | 0.671 | -1.11 | 1.98 | 2.91 | 3.54 | 1.2 | 2.55 | 3.33 | 3.56 | 0.0122 | -0.719 | -0.214 | 0.24 | -0.209 | 0.76 | 0.366 | 1.61
13 | AGAATGAGGTTTCCAAAGATCAGGGAAACGCTTG | -0.506 | -0.535 | -0.424 | -0.463 | -0.489 | -0.139 | 0.377 | -0.265 | -0.17 | -0.215 | 0.298 | -0.0805 | 0.256 | 0.153 | -0.417 | -0.387 | -0.601 | -0.144 | -0.745 | -0.151
14 | TCTCGAAGGACACGAAAGGTCAGAGCTCGACATC | 2.94 | 3.47 | 2.63 | 3.26 | 0.0129 | 3.58 | 1.59 | 3.13 | 3.42 | 3.16 | 2.34 | 1.64 | 0.0703 | 0.551 | 1.75 | 3.79 | 0.247 | 4.04 | 0.683 | 4.23
15 | ATCTCTAGGTAACAAGCTCAGTGAAAGAGAGGAC | 0.331 | 0.45 | -0.0616 | -0.105 | 0.556 | 0.394 | 0.682 | 0.77 | 0.327 | 0.644 | 2.93 | 2.48 | 0.643 | 1.26 | 0.56 | -0.0529 | 0.34 | 0.0879 | 0.837 | 0.417
